Experimental data taken from PubChem BioAssay.
The other results are listed elsewhere or left out. Values without a mark were called inactive. Activity calls are given as the source filed them.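 How the source made its calls, unless noted: active means mean inhibition above about 50% in the one-dose retest (limit read from the data); inactive means the rest.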

Key:
[1] = molecular target: Sentrin-specific protease 8 (Homo sapiens) (UniProt Q96LD8); test: human SENP8 peptidase blockers, hit retest – biochemical, luminescence, single concentration, confirmation (AID 488912;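 active means mean inhibition across replicates above about 50%, limit read from the data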); details: Recombinant SENP8, Z-RLRGG-aminoluciferin luminescence, 60 min; at 12.5 µM; active compounds read high
[2] = molecular target: Sentrin-specific protease 6 (Homo sapiens) (UniProt Q9GZR1); test: inhibition of human SENP6 catalytic domain – biochemical, luminescence, single concentration, confirmation (AID 488915); details: recombinant SENP6, Z-RLRGG-aminoluciferin luminescence; at 12.5 µM; active compounds read high
[3] = molecular target: Sentrin-specific protease 7 (Homo sapiens) (UniProt Q9BQF6); test: human SENP7 peptidase blockers, hit retest – biochemical, luminescence, single concentration, confirmation (AID 488917); details: recombinant SENP7, Z-RLRGG-aminoluciferin luminescence, 40 min; at 12.5 µM; active compounds read high
Caspase-3 (Homo sapiens) = Caspase-3 (Homo sapiens) (UniProt P42574); test: human caspase-3 activity blockade, out-of-family – biochemical, single concentration, selectivity assay for SENP inhibitor project, confirmation (AID 488918;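 active means mean inhibition above about 50%, limit read from the data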;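 further: plate controls were enzyme with DMSO for no effect and wells without caspase-3 for full effect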); details: purified caspase-3, Z-DEVD-aminoluciferin luminescence, 60 min; at 12.5 µM; active compounds read high
[4] = Ultra-Glo luciferase signal interference – biochemical, single concentration, SENP8 reaction pre-completed, artefact control for SENP inhibitor project, confirmation (AID 488919;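 active means mean inhibition above about 50% when retested at one dose, limit read from the data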;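 further: plate controls were DMSO wells with completed reaction for no effect and substrate without enzyme for full effect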); details: Pre-incubated SENP8/Z-RLRGG-aminoluciferin, luciferase luminescence interference; at 12.5 µM; active compounds read high

Sequence of Sentrin-specific protease 7 (Homo sapiens) (Q9BQF6 706-1050 limits assumed): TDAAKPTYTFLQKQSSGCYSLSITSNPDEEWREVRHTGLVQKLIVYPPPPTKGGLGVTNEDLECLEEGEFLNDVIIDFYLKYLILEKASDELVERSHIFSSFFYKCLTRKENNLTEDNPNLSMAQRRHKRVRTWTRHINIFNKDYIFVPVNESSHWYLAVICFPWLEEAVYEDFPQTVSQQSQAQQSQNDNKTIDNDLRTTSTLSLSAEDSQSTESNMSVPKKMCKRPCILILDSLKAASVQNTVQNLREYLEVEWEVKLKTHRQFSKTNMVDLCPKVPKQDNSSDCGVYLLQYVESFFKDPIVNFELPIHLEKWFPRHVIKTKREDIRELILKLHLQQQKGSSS
Sequence of Sentrin-specific protease 8 (Homo sapiens) (Q96LD8 whole entry, looked up, the tested form may be a part): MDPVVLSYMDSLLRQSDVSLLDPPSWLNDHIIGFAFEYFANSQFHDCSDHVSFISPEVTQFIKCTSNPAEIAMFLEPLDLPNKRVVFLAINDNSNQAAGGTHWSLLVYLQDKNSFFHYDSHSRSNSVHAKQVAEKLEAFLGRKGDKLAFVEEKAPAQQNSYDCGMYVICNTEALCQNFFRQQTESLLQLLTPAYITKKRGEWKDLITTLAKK
Sequence of Sentrin-specific protease 6 (Homo sapiens) (Q9GZR1 628-1112 limits assumed): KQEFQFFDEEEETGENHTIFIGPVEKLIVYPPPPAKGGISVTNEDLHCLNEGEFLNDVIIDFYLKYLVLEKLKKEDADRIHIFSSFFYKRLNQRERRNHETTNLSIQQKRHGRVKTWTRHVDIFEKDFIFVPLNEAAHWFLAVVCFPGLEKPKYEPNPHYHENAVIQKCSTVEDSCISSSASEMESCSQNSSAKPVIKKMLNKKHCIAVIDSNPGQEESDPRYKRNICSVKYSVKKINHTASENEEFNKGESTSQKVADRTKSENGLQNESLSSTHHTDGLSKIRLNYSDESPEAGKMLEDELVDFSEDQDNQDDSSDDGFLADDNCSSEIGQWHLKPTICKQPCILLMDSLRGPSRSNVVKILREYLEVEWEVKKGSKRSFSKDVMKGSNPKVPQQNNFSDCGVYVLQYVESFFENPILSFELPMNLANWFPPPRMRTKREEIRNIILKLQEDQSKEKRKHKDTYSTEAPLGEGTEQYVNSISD
Sequence of Caspase-3 (Homo sapiens) (P42574 28-227 limits assumed): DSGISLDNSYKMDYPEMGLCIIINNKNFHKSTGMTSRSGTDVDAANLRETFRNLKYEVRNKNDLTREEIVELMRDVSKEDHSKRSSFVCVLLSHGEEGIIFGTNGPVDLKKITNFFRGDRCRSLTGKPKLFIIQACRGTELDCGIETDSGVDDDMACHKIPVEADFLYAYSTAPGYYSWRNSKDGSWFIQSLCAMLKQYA

SMILES | inhibition [1] | inhibition [2] | inhibition [3] | inhibition (Caspase-3 (Homo sapiens)) | inhibition [4]
Nc1[nH][nH]c(=O)c1N=Nc1ccc2c(c1)OCO2 | 41.3% | 39.2% | 67.3% (active) | 74% (active) | 12%
O=C(ON=C1CCN(S(=O)(=O)c2ccccc2)CC1)c1ccc(Cl)cc1 | 12.5% | 15.5% | 3.4% | 17.7% | -1.9%
Cc1nn2cc(-c3ccc(Cl)cc3)cnc2c1Br | 17.8% | 15.7% | 30.8% | 28.5% | 9%
CCc1noc(C)c1C(=O)Nc1nc2ccc(OC)cc2s1 | 45.2% | 42.8% | 78.3% (active) | 58.3% (active) | 19.6%
CC(OC(=O)c1ccc2ccccc2n1)C(=O)c1ccccc1 (stereo not given) | 54.3% (active) | 50% | 87.7% (active) | 75% (active) | 64.5% (active)
Cc1cccc(NS(=O)(=O)c2cccc(C(=O)NNC(=O)c3ccccc3O)c2)c1 | 26.9% | 54.5% (active) | 75.5% (active) | 56.8% (active) | 49.9%
N/C(=N\OC(=O)CCC1CCCCC1)c1ccccn1 | 88.5% (active) | 88.3% (active) | 98.2% (active) | 90.7% (active) | 43.5%
Cc1cccc(OC(=O)c2sc3ncn(C)c(=O)c3c2C)c1 | 1.1% | 0.1% | 17.1% | 14.4% | -2.4%
